High-throughput results deposited in PubChem by National Center for Advancing Translational Sciences (NCATS).
An excerpt weighted towards active compounds, which were near 13% of everything screened.
Cycloheximide cs – counter-screen for Shiga toxin inhibitors: cycloheximide protein synthesis inhibition. cell reporter, cycloheximide protein synthesis inhibition counterscreen. max response, %. 300,000 compounds, 12% hits. AID 2314; in the data active = max response mostly above about 13%, no sharp cut-off; inactive = mostly below about 14%; note: read at 38.3 µM for the half of the compounds with a filed dose; 0% is about no effect
Marburg entry inh – blocks Marburg virus binding to or entry into cells; Marburg virus pseudotyped entry inhibition, cell reporter; Potency, µM (highest dose often 37.8 µM), inactives show top-dose activity change, negative = inhibition, actives largely listed as inhibitors; 300,000 compounds, 1.8% hits; calls by dose curve; tested in HEK293 cells; note: potency is the fitted concentration of half-maximal effect; % is set by controls: 0 for no effect and ±100 for the full control effect
FMDV antiviral – foot and mouth disease virus antiviral activity. Potency, µM (series often up to 57.9 µM), for inactives: top-dose activity change, negative = inhibition, actives largely listed as inhibitors. FMDV antiviral cell-based qHTS. 410,000 compounds, 1.2% hits; calls by dose curve; tested in HEK293T cells; note: read-out not given here; potency is the fitted concentration of half-maximal effect; % is set by controls: 0 for no effect and ±100 for the full control effect; nearly all actives have a fitted effect of over 45% in size
LASV entry inh – Lassa virus entry inhibition; Potency, µM (titrated, usually from 37.9 µM), inactives show top-dose activity change, negative = inhibition, most hits filed as inhibitors; AID 540256; Lassa virus pseudotype entry inhibition, cell reporter; 300,000 compounds, 1.2% hits; calls by dose curve; tested in HEK293 cells; note: potency is the fitted concentration of half-maximal effect; % is set by controls: 0 for no effect and ±100 for the full control effect; nearly all actives have a fitted effect of over 50% in size
HCV inh – inhibitors of hepatitis C virus infection; Huh7.5.1 HCVcc-Cre infection, luciferase reporter, 44 h; Potency, µM (doses to about 41.8 µM), for the others: at the top dose activity change, negative = inhibition, most hits filed as inhibitors; 340,000 compounds, 3.4% hits; active = well fitted inhibition curve with a large enough effect; inconclusive = small, poorly fitted or top-dose-only effect, or another doubt; inactive = no such curve, though single readings can be large or run the other way; note: potency is the fitted concentration of half-maximal effect; % is set by controls: 0 for no effect and ±100 for the full control effect
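Infectious HCVcc-Cre (~0.5 moi) was added to cells just after compound, with cells seeded 4 h earlier at 1,000 per well. Luciferase activity after 44 h culture reported infection; substrate was incubated 15 min at room temperature before reading.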
Shiga toxin inh – Shiga toxin inhibition. Vero cells, Shiga toxin protein synthesis inhibition reporter. inhibition, % at 38.7 µM. 290,000 compounds, 9.2% hits; in the data active = inhibition mostly above about 28%, no sharp cut-off; inactive = mostly below about 43%; note: 0% is about no effect
Starred values were filed as active, the others as inactive; i = inactive; ? = inconclusive; . = no result given; + = active, no number; [ ] = another dose, or the depositor's remark.

SMILES | Cycloheximide cs | Marburg entry inh | FMDV antiviral | LASV entry inh | HCV inh | Shiga toxin inh
COc1cc2c(cc1NC(=O)C(C)OC(=O)c1ccc(S(=O)(=O)Nc3ccccc3Cl)cc1)oc1ccccc12 (stereo not drawn) | 24* | . | 11% | . | ? | 31*
CC(C)(C)c1csc(N/N=C/c2ccc(O)cc2)n1 | 47* | . | 26% | . | ? | 91*
Cc1c(-c2ccc(OCCN3CCCCC3)cc2)c(=O)oc2ccc3ccccc3c12 | . | . | -2% | . | . | .
CSc1nc(C)cc(Oc2ccc(=O)[nH]n2)n1 | 4 | 4%[46.1 µM] | -8% | -1% | 8% | -11
O=C(NNC(=S)NC(=O)c1sc2ccccc2c1Cl)c1ccc(Cl)cc1 | 14* | ? | 0% | -20% | ? | 12
Cc1ccc(Cl)c2c(N=Nc3ccccc3)c(O)[nH]c12 | 18* | . | 58% | . | 16% | 66*
Cc1cc(Nc2cccc(C(F)(F)F)c2)nc2ccc(NC(=O)c3cncc(Br)c3)cc12 | . | . | 32µM* | -19%[46.1 µM] | . | .
O=C1C(C=NC2CC2)=C(O)c2ccccc21 | 37* | 21% | 30% | ? | 7% | 57*
CC(=O)N1N=C(c2cccs2)CC1c1ccc(Br)cc1 (stereo not drawn) | 32* | . | 10% | . | -5% | 33
Cc1ccc(NC(=O)CC(=O)Nc2ccc(C)cc2C)c(C)c1 | 7 | . | -1% | . | -4% | 3
CCN(CC(=O)Nc1c(F)cccc1F)C(=O)C1=COCCO1 | . | -4% | -2% | 1% | 16% | .
O=C(Cn1cnc2c(oc3ccccc32)c1=O)NCCc1ccccc1 | . | 11% | . | 5% | 0% | .
Cc1cc(Br)ccc1OCCOCCN1CCCC1 | -1 | . | -19% | . | ? | 14
Cc1cccc(C(=O)N2CCCC(Nc3ccc(F)c(F)c3)C2)n1 (stereo not drawn) | -1 | 9% | 2% | 0% | 7% | -17
C/C(=N\NC(=O)COc1ccccc1-c1ccccc1)c1cccnc1 | -5 | ? | -21% | ? | ? | -5
CC(C)C[C@H]1CN([C@@H](Cc2ccc(O)cc2)CN2CCC[C@@H]2CN2C(=S)NC[C@@H]2Cc2ccccc2)C(=S)N1CC1CCCCCC1 | . | . | -11% | . | . | .
CC(C)NCC(=O)NC12CC3CC(CC(C3)C1)C2 | -1 | ? | -20% | -1% | 28% | -5
CCOC(=O)c1c(C=O)c2ccccc2n1CC | -1 | . | -13% | . | ? | -16
Cc1ccc2cc(CN(C(=O)c3ccco3)c3ccccc3)c(=O)[nH]c2c1 | 23* | 0% | 1% | 2% | ? | 30
CNS(=O)(=O)c1cc(N)ccc1C | -2 | 1%[46.1 µM] | 73% | 8% | 6% | -8
CCOc1ccc(CN2CCNC(=O)C2CC(=O)NCc2ccccn2)cc1 (stereo not drawn) | 36* | -8%[46.1 µM] | 29% | 10% | 9% | 7
O=[N+]([O-])c1cccc(S(=O)(=O)N2CCc3ccccc3C2)c1 | -4 | . | -2% | . | -5% | -3
O=C(c1ccc2c(c1)OCCO2)N(Cc1cccnc1)c1nc2ccc(F)cc2s1 | . | . | 0% | 27%[46.1 µM] | . | .
O=C(CSc1ccc2nnc(-c3cccs3)n2n1)N1CCCC1 | 3 | 5%[46.1 µM] | 9% | 1% | 27% | 2
CCN(CC)S(=O)(=O)c1ccc(C(=O)NCC(=O)N/N=C/c2ccccc2OC)cc1 | -2 | 2% | -8% | -7% | -3% | -6
SMILES | Cycloheximide cs | Marburg entry inh | FMDV antiviral | LASV entry inh | HCV inh | Shiga toxin inh
Cc1cc(O)cc(O)c1C(=O)OC1(C)C(=O)C=C2C=C(C=CC(=O)O)OC=C2C1=O (stereo not drawn) | . | -31%[14.2 µM] | . | ? | . | .
NC(=O)c1cnn(-c2cc(Oc3ccccc3)ncn2)c1N | 47* | ? | 24% | ? | 14% | 59
Cc1csc(N(C(=O)c2cccc(S(=O)(=O)N(C)C)c2)c2ccccc2)n1 | 3 | 3% | 8.9µM* | ? | 12% | 6
COCCNc1cc(C)nc2cc(-c3ccc(C)cc3)nn12 | 15* | -14%[46.1 µM] | 48% | . | ? | 100
Cc1cc(C(=O)OCC(=O)Nc2ccccc2F)c(C)o1 | 15* | 13%[46.1 µM] | 49% | 16% | 11% | 98*
Nc1ccc(N(c2ccccc2)c2ccc(N)cc2)cc1 | -4 | ? | ? | -17% | 10µM* | -14
Fc1cccc(C2NN=C(c3ccccc3)S2)c1 (stereo not drawn) | 73* | ? | -50% | ? | 4% | 112*
CCOC(=O)c1c(NC(=S)Nc2ccccc2)sc(C)c1C | 1 | 3% | . | -9% | 2% | 16
O=C(Nc1ccccc1C(=O)O)c1cccc(F)c1 | . | ? | 5% | -5% | 15% | .
O=C(NCCN1C(=O)S/C(=C\c2ccc(Cl)cc2)C1=O)C1=COCCO1 | . | ? | -8% | 2% | -16% | .
N=C1CCCN1CC(=O)c1ccc(Br)cc1 | 46* | ? | 0% | 24% | -3% | +
CCOc1ccc(S(=O)(=O)Nc2ccc(C(=O)N/N=C(\C)c3ccc(-n4ccnc4)cc3)cc2)cc1 | 6 | 11µM* | -5% | ? | -14% | 13
S=C(NCCc1ccccc1)NCCN1CCOCC1 | 6.9* | ? | 16% | ? | 24% | 16
CCn1c(COc2ccccc2)nc2ccccc21 | 24* | -1% | 8% | 25% | ? | 36*
C/C(=N/NC(=O)C1CCCC1)c1ccc(NC(=O)C(F)(F)F)cc1 | 19* | . | . | . | . | 32
COc1ccc([C@]23Cc4c(ccc5ccccc45)C(O2)C2=C(CCCC2=O)O3)cc1 | 6 | . | . | . | . | i
CCOC(=O)C(=CNc1ccc2c(c1)CCN2C(C)=O)C(=O)OCC | -1 | . | 32% | . | ? | -2
COc1ccc(C(=O)Nc2ccc3c(c2)OCCO3)cc1Br | 19* | . | 0% | . | ? | 34*
COc1ccc(C2CC(c3ccccc3)=NN2c2ccc(Cl)c(C(=O)O)c2)cc1 (stereo not drawn) | 26* | -6%[46.1 µM] | 22% | 5%[46.1 µM] | 19% | 45*
CCc1ccc(OCC(=O)Nc2ncn[nH]2)cc1 | 25* | . | 44% | . | 26% | 58*
Cc1nc2oc3ccc(F)cc3c(=O)c2cc1C(=O)O | 27* | 18%[46.1 µM] | 14% | 3%[46.1 µM] | -2% | 30
Cc1n(CC(=O)c2ccc(F)cc2)c2ccccc2[n+]1C | -1 | . | -2% | . | 7% | -8
Cc1ccc(CSc2nnc(C)c(=O)n2N)cc1 | 12* | ? | 7% | 0% | -4% | 5
CC1=C(C)CC(C(=O)NNC(=O)c2csc(C)c2C)C(C(=O)O)C1 (stereo not drawn) | 21* | ? | -22% | ? | 21% | 79*
COc1ccc(/C(C)=N/NC(=S)NCc2ccco2)cc1 | -1 | -11% | -11% | 2.1µM* | -6% | 15
CCN(CC)C(=O)CSc1nc2cc(S(=O)(=O)N3CCOCC3)ccc2n1CC | -3 | 7% | -18% | -16% | 8% | -1
Cc1ccc(N=Nc2ccc(O)cc2)c(Br)c1 | 44* | ? | -81% | 10µM* | -11% | 49*
